Measured values from PubChem BioAssay AID1508635 (National Center for Advancing Translational Sciences (NCATS), 2021).
Results filed as inconclusive are left out. Active and inactive are the calls of the source. Calls come from the whole dose curve; as a rule, active = well fitted inhibition curve with a large enough effect; inconclusive = small, poorly fitted or top-dose-only effect; inactive = no such curve, though single readings can be large or run the other way. Numbered stars: 1 amine (or outer) side, 2 acyl side, 3 side chain; on linkers, the order of the positions; unused ones are H or OH. Square brackets hold non-standard residues; d marks the D form. Peptide text beside a SMILES is read from it. X1 = O=C([C@@H](CC(O)CCl)O[*:1])[*:2]; aIle = CC[C@@H](C)[C@H](N)C(=O)O; NMeV = CN[C@H](C(=O)O)C(C)C; NMeA = CN[C@@H](C)C(=O)O; βAla = NCCC(=O)O

Each compound was assayed on zebrafish Abcb4 (ABCB1 homolog) (assay: qHTS for characterization and localization of zebrafish homologs of the human ABCB1 multidrug transporter: ABCB4 transfected cells). Details: CellTiter-Glo viability luminescence, 72 h; series mostly up to 15.2 µM.
From the text: The zebrafish has emerged as a potential model to study the blood-brain barrier (BBB) given its similarities with mammalian systems. However, little information has been available with regard to homologous ATP-binding cassette transporters expressed at the zebrafish BBB. Two transporters that are highly expressed at the human BBB are P-glycoprotein (P-gp, encoded by the ABCB1 gene) and ABCG2 (encoded by the ABCG2 gene). In this study, we focus on characterization of P-gp homologs in the zebrafish, which has two genes that are homologous to human ABCB1 - abcb4 and abcb5. We generated stably-transfected cell lines to determine their substrate specificities. […] Zebrafish abcb4 also colocalized with claudin 5 expression in brain endothelial cells.
A high-throughput screen was performed as previously described on empty vector transfected cells, P-gp-overexpressing MDR-19 cells and cells transfected with full-length zebrafish abcb4 (ZF Abcb4) or abcb5 (ZF Abcb5). Briefly, cells were plated into 1536-well plates at a density of 500 cells/well in 5 uL media. P-gp substrate compounds (approximately 90) selected from our previous study were then added at varying concentrations using a 1536-head pin tool (Kalypsis, San Diego, CA) and plates were incubated at 37C in 5% CO2 for 72 h. CellTiter-Glo reagent (Promega) was dispensed into the wells, incubated for 5 min and luminescence was read on a ViewLux instrument (Perkin-Elmer).
Cytotoxic compounds were defined as those that yielded a curve class of -1.1, -1.2, -2.1, -2.2, -2.3, or -2.4, a maximum response of >50% and an AC50 of < 10 uM. All compounds from screening analysis were tested in Vector (empty vector control), MDR-19 (P-gp overexpressing), zebrafish abcb4 (ZF Abcb4) and abcb5 (ZF Abcb5) expression cell lines.
1. Tobie D Lee, Olivia W Lee, Kyle R Brimacombe, Lu Chen, Rajarshi Guha, Sabrina Lusvarghi, Bethilehem G Tebase, Carleen Klumpp-Thomas, Robert W Robey, Suresh V Ambudkar, Min Shen, Michael M Gottesman, Matthew D Hall. A High-Throughput Screen of a Library of Therapeutics Identifies Cytotoxic Substrates of P-glycoprotein. […]
In the case of C[C@@H]1[C@@H](CC(C[C@H]2O[C@@H]3O[C@]4(C)CC[C@@H]5[C@H](C)CC[C@@H]([C@H]2C)[C@@]35OO4)C[S+](=O)([O-])c2ccc(COC(=O)N(C)C)cc2)O[C@@H]2O[C@]3(C)CC[C@H]4[C@H](C)CC[C@@H]1[C@@]24OO3 (stereo partly drawn), the Potency is reported as 2.35 µM (active).
For C=CCON=C(C[C@H]1O[C@@H]2O[C@]3(C)CC[C@@H]4[C@H](C)CC[C@@H]([C@H]1C)[C@@]24OO3)[C@H]1O[C@@H]2O[C@]3(C)CC[C@H]4[C@H](C)CC[C@@H]([C@@H]1C)[C@@]24OO3, the Potency was 1.87 µM (active).
In the case of CC[C@@H](C)[C@@H]1NC(=O)[C@@H]2CCCN2C(=O)[C@@H](CC(O)CCl)OC(=O)CCNC(=O)[C@H](C)N(C)C(=O)[C@H](C(C)C)N(C)C1=O (stereo partly drawn) (cyclo([NMeA][βAla][X1]P[aIle][NMeV])), the Potency is reported as “inactive”.
